40 sequences from the supplement of paper PMC6555819 can be followed below.

The test system of the first experiment is RXRa homodimer (NR concentration 180 nM). Put plainly: PBM binding z-score (relative to random genomic background probes); higher = stronger binding; sequences stand for … in GC…GCGATTGACAGCGTAGAATGAAGG
An outline of the steps: (§1)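 Regression normalization was applied to scanned fluorescence from custom Agilent 4×180K protein-binding microarrays. Before scanning, arrays were incubated 1 h with ligand-free nuclear receptor dimers, and binding was detected with antibodies against each partner (one per run). Binding z-scores use the random background probes as reference.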
TCTAGCAGGCCAGAGGGCCACTCAAGAGGTACGG registered a PBM binding z-score of 0.144.
Turning to CAAACTAGGTCAAAGGTCCAAGTCGAGCCAACCA, the PBM binding z-score came out at 5.69.
Still for that read-out and setting: next, CCTTACGGGTCACTCCCGGTTATAGCATCGGAGT: 4.33; CGAACTAGGTCAAGGACAGTGACTCTCCGCACGC: 2.69.
As for GCCAGCAGGCCATTTGGGTCACTCAATGACGGGC, the PBM binding z-score is 0.736.
The sequence TCTTATAGGTAAAGGTGAAAGTCGAACGATATGA registered a PBM binding z-score of 2.43.
On to TCTGCTAGGTCAGTTGTTCAGCTAACGAGCTGCC, for which the PBM binding z-score was found to be 0.641.
On the same count and under the same terms, to CATACAGTGTCAGCTAGGCCAGAGTAGGGACGGC belongs 0.0865.
On the same count and under the same terms, next, CGCACGAGGGCATGAGTTGATAGCAAATGCCGAT: 0.956; TAGCCTAGGTCATTGGGCGAGTATAGTACGCATC: 2.88.
The same measure, in the same setting: next, AGCACGAGGGCACGCTGAGTTGATAGCAGAGTAG: 1.52; GCAGACAGGTGAAACTCAGGTAACTCAGGGTGGC: 0.901.
As for ACTAGTTGGTCAGCGGAGGTCACACACAATTCGG, the PBM binding z-score was 3.77.
Sequence TCTATTAGTTGAAGGGCTACCGACGAGTCCGTTT gave a PBM binding z-score of 0.354.
On the same count and under the same terms, next, CGTCCAAGGTGAAGGTCAGTGAAAGAGACTCGAA: 2.36; CCGACTGGGGCAAAGGTTACCTTACTCAGTACGA: 3.54.
TCATATAGGTAAAGGTGAAAGTGGAACGATATGA returned a PBM binding z-score of 2.41.
CCGACTGGGACAAGGTTACCATAACGCACAGCCA yielded a PBM binding z-score of 1.19.
Take TCTCGGAGGACCCGAAAGGTCAGAGCTCGACATC: the PBM binding z-score was 4.04.
Still for that read-out and setting: to CGTCAAGGTTCAAGGTAACGTAACAGAAAGCAGC belongs 3.11; to CCTACTGGGCCAAAGGTAATTGATTCCAATGCTC, 0.00386; to TCTTGTAGATCGAGCAGGTTAAGAAAGCCTGAGT, 0.0253.
Same read-out and setting: next, CAAACTAGGTCACCGGAAGGTCAAGGTCCGCATG: 6.64; TGAACGAGGTTATAAGATCAGGGAACGTTGCAAA: 2.02.
As for ACTAGTTGGTCAGCTGAGGTCTCACACAATTCGG, the PBM binding z-score is 0.296.
CAAACTAGGTAACGAAAGGTCAAAGTCGAATGAC: the PBM binding z-score was 6.35.
The sequence CCTATTAGTTGACCATAAGGGCAACCGAAGCTCG yielded a PBM binding z-score of 1.02.
Still for that read-out and setting: next, TCGAGTAGGTAAGTCGGGGCATTCAGCCAACATA: -0.331; CGAACGAGGGCATGAATTGATAGCAAATGCCGAT: 0.708.
Consider TCACCAAGGTGAGCTGAGGTCGTTGATCCAACTC, for which the PBM binding z-score came to 1.28.
Regarding ACAGACAGGTGAGTGAAGGTAACTCAGCTGGACG, the PBM binding z-score amounted to 0.428.
Still for that read-out and setting: next, ACTAGCAGGCCGAGGGTCACTCAAGATTAGTCCG: 2.49; CCTATTAGTTGACCATAAGGACAACCGAAGCTCG: 0.852; AGTCAAAGTTCACTAGGTACCGTAAGATTCAGCT: 3.75.
GCTTACGGGTCAAAGGTTATAGAATGAATAGAAT registered a PBM binding z-score of 9.56.
On the same count and under the same terms, to ATCTCTAGGTAACAAGTTCTGTGAAAGAGAGGAC belongs 0.105; to ATCTTTAGGTAAAAGTTCAGTGAATCCCGAGGAT, 1.57.
On the same count and under the same terms, to CAAACTAGGTCAAGAGGTCAAAATCCGCTTCCCG belongs 7.25; to ACTAGCAGGCCAAGTTTGGGTCAGTCAAACAAAG, 0.0586.
Still for that read-out and setting: next, TCTCGGAGGACACGAAAGGTCAGATCTCGACATC: 3.65.

A further experiment concerns THRa:RXRa (NR concentration 90 nM, RXRa partner concentration 90 nM). The experiment is described as above. The essentials: as §1
TCTAGCAGGCCAGAGGGCCACTCAAGAGGTACGG had a PBM binding z-score of -0.545.
Same read-out and setting: to CAAACTAGGTCAAAGGTCCAAGTCGAGCCAACCA belongs 3.15; to CCTTACGGGTCACTCCCGGTTATAGCATCGGAGT, 3.71; to CGAACTAGGTCAAGGACAGTGACTCTCCGCACGC, 3.31.
The same measure, in the same setting: to GCCAGCAGGCCATTTGGGTCACTCAATGACGGGC belongs 1.8.
Same read-out and setting: next, TCTTATAGGTAAAGGTGAAAGTCGAACGATATGA: 1.39; TCTGCTAGGTCAGTTGTTCAGCTAACGAGCTGCC: 1.25; CATACAGTGTCAGCTAGGCCAGAGTAGGGACGGC: 0.027.
In the case of CGCACGAGGGCATGAGTTGATAGCAAATGCCGAT, the PBM binding z-score is 1.3.
On the same count and under the same terms, next, TAGCCTAGGTCATTGGGCGAGTATAGTACGCATC: 2.72; AGCACGAGGGCACGCTGAGTTGATAGCAGAGTAG: 2.05; GCAGACAGGTGAAACTCAGGTAACTCAGGGTGGC: 2.7.
The same measure, in the same setting: to ACTAGTTGGTCAGCGGAGGTCACACACAATTCGG belongs 4.32; to TCTATTAGTTGAAGGGCTACCGACGAGTCCGTTT, -0.151.
Still for that read-out and setting: next, CGTCCAAGGTGAAGGTCAGTGAAAGAGACTCGAA: 2.71; CCGACTGGGGCAAAGGTTACCTTACTCAGTACGA: 2.12; TCATATAGGTAAAGGTGAAAGTGGAACGATATGA: 1.36.
Turning to CCGACTGGGACAAGGTTACCATAACGCACAGCCA, the PBM binding z-score came out at 1.61.
On the same count and under the same terms, to TCTCGGAGGACCCGAAAGGTCAGAGCTCGACATC belongs 2.75.
The same measure, in the same setting: to CGTCAAGGTTCAAGGTAACGTAACAGAAAGCAGC belongs 2.61; to CCTACTGGGCCAAAGGTAATTGATTCCAATGCTC, 0.0403; to TCTTGTAGATCGAGCAGGTTAAGAAAGCCTGAGT, 0.0849.
On the same count and under the same terms, next, CAAACTAGGTCACCGGAAGGTCAAGGTCCGCATG: 4.3; TGAACGAGGTTATAAGATCAGGGAACGTTGCAAA: 1.43.
As to ACTAGTTGGTCAGCTGAGGTCTCACACAATTCGG, the PBM binding z-score amounted to 2.7.
Still for that read-out and setting: to CAAACTAGGTAACGAAAGGTCAAAGTCGAATGAC belongs 4.
On the same count and under the same terms, to CCTATTAGTTGACCATAAGGGCAACCGAAGCTCG belongs 2.02; to TCGAGTAGGTAAGTCGGGGCATTCAGCCAACATA, 0.543; to CGAACGAGGGCATGAATTGATAGCAAATGCCGAT, 0.857.
On the same count and under the same terms, to TCACCAAGGTGAGCTGAGGTCGTTGATCCAACTC belongs 4.7.
The sequence ACAGACAGGTGAGTGAAGGTAACTCAGCTGGACG yielded a PBM binding z-score of 1.51.
Same read-out and setting: to ACTAGCAGGCCGAGGGTCACTCAAGATTAGTCCG belongs 1.91.
Sequence CCTATTAGTTGACCATAAGGACAACCGAAGCTCG displayed a PBM binding z-score of 3.42.
Same read-out and setting: to AGTCAAAGTTCACTAGGTACCGTAAGATTCAGCT belongs 1.65; to GCTTACGGGTCAAAGGTTATAGAATGAATAGAAT, 3.89.
On the same count and under the same terms, to ATCTCTAGGTAACAAGTTCTGTGAAAGAGAGGAC belongs 1.12; to ATCTTTAGGTAAAAGTTCAGTGAATCCCGAGGAT, 1.76; to CAAACTAGGTCAAGAGGTCAAAATCCGCTTCCCG, 4.55.
ACTAGCAGGCCAAGTTTGGGTCAGTCAAACAAAG returned a PBM binding z-score of 1.62.
Still for that read-out and setting: to TCTCGGAGGACACGAAAGGTCAGATCTCGACATC belongs 3.82.
